Experimental findings from PubChem BioAssay AID652105 (National Center for Advancing Translational Sciences (NCATS), 2013) are described below.

The campaign covered roughly 330,000 compounds. About 4,100 (1.2%) were called active. Inconclusive results (about 2%) are left out. The full list was thinned out, with actives kept by preference. A number with no mark means an inactive call. Rule for the calls: active = max response of -50% or lower; inconclusive = between -30% and -50%; inactive = -30% or higher.
% is set by controls: 0 for no effect and ±100 for the full control effect.

Sequence of Phosphatidylinositol 5-phosphate 4-kinase type-2 alpha (Homo sapiens) (P48426 whole entry, looked up): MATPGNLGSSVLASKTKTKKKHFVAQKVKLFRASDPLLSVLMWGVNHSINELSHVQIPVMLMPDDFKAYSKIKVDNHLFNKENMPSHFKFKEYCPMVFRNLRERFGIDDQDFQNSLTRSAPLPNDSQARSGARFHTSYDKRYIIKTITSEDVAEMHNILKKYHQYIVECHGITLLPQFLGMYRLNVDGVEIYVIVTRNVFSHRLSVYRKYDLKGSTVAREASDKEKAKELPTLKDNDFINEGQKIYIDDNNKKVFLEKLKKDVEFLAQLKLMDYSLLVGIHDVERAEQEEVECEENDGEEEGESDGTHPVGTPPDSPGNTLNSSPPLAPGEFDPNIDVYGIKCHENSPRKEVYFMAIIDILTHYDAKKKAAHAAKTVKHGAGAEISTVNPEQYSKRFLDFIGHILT

The assay has as its target Phosphatidylinositol 5-phosphate 4-kinase type-2 alpha (Homo sapiens) (UniProt P48426). In words: qHTS for Inhibitors of phosphatidylinositol 5-phosphate 4-kinase (PI5P4K). Note: value at the top dose of about 77 µM. The conditions noted are these: PI5P4Kalpha enzyme, ADP-Glo luminescence, 60 min; hits give low values. The essentials: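 qHTS, 1536-well: enzyme/substrate mix, compound by pin tool, 5 microM ATP final; RT 60 min; ADP-Glo reagents 1 (45 min) then 2 (30 min); luminescence.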
(In general: qHTS replaces the single test concentration by a dilution series.)
Regarding `CC(C)CN1Cc2cc(N3CCCCC3)ccc2-n2nncc2C1`, the max response was -0.0123%.
In the case of `CCOC(=O)[C@]12Cc3ccccc3[C@H]1N(C1CCCCC1)C(=O)c1cc(OC)ccc12`, the max response was -1.4%.
Regarding `O=C(CN1CCCC1=O)NCCc1ccccc1`, the max response was 1.78%.
With `COc1ccc(C2C=C(C)Oc3c2c(=O)oc2ccccc32)cc1OC` (stereo not drawn), the max response was 1.36%.
Under `COc1cccc(N2C(=O)NC(=O)/C(=C\c3cn(C)c4ccccc34)C2=O)c1` stands 5.95%.
Turning to `COc1ccc2c(c1)NP(=S)(c1ccccc1)N2` (stereo not drawn), the max response is -27.5%.
For `COC(=O)C[C@H]1CC[C@H]2NC[C@@H](O)COC[C@@H]2O1`, the max response was -5.22%.
Take `O=c1c2ccccc2nc(CBr)n1-c1ccc(Cl)cc1`: the max response is -9.65%.
To `COc1ccc(N2C(=O)/C(=C/c3ccco3)C(=O)NC2=S)cc1` belongs -103% (active).
Consider `CCOC(=O)CNC(=O)N1Cc2cc(N3CCCCC3)ccc2-n2nncc2C1`, for which the max response is 7.51%.
Regarding `COc1cc(C(=O)N2Cc3ccc(Br)cc3-n3nncc3C2)cc(OC)c1OC`, the max response is -0.882%.
To `c1cc2c(c(NC3=NCCCS3)c1)CCCC2` belongs -10.3%; to `CCn1cc(CN2CCCC(C(=O)c3cccc(C(F)(F)F)c3)C2)cn1` (stereo not drawn), 5.27%.
Turning to `CCOC(=O)[C@]12Cc3cc(OC)ccc3[C@H]1N(C(C)C)C(=O)c1ccccc12`, the max response is 1.48%.
Take `Cc1c(C(=O)O)cccc1-n1c(C)cc(/C=C2\C(=O)NC(=O)N(c3ccc4c(c3)OCO4)C2=O)c1C`: the max response is -18.8%.
As to `S=C(NCCc1ccccc1)N1Cc2cc(N3CCOCC3)ccc2-n2nncc2C1`, the max response is -1.37%.
To `C=CCN(CC=C)C(=O)Nc1ccc(OCC)cc1` belongs -4.12%.
Regarding `O=C1NC(=O)N(c2ccccc2)C(=O)/C1=C/c1ccc([N+](=O)[O-])s1`, the max response was -72.2% (active).
To `O=c1c2ccccc2[nH]c(=S)n1-c1cccc(Cl)c1` belongs -8.39%; to `O=C1NCN(c2ccccc2)C12CCN(C(c1cccs1)c1nnnn1C1CCCCC1)CC2` (stereo not drawn), -2.62%; to `COc1cccc(N2C(=O)NC(=O)/C(=C\c3ccc([N+](=O)[O-])s3)C2=O)c1`, -64.2% (active).
As to `COC(=O)CN(CCCl)P1(=O)OCCCN1CCCl` (stereo not drawn), the max response is -2.26%.
Under `O=C(NC1CCCCC1)N1Cc2cc(N3CCCCC3)ccc2-n2nncc2C1` stands -0.829%.
Under `Cc1ccccc1N1C(=O)NC(=O)/C(=C\c2cc(C)n(C)c2C)C1=O` stands 0.241%; under `Cc1cccc(N2C(=O)NC(=O)/C(=C\c3cnn(-c4ccccc4)c3)C2=O)c1`, -69.1% (active); under `c1ccc(N2Cc3ccccc3-n3nncc3C2)nc1`, -2.17%.
As to `C=CCN1C(=O)NC(=O)/C(=C/c2ccc(OCC(=O)Nc3ccc(C)cc3)cc2)C1=O`, the max response is -72.6% (active).
Turning to `O=C1CC(=O)N(Cc2ccccc2)C(=O)N1CCCCCCN1C(=O)CC(=O)N(Cc2ccccc2)C1=O`, the max response was -68.4% (active).
To `Cc1ncoc1C(=O)NCC1=C(c2cccc3ccccc23)C[C@@H]2CC[C@H]1N2Cc1ccco1` belongs 7.08%; to `O=P(OC1=CCCCC1)(c1ccccc1)c1ccccc1`, 1.07%; to `CCC(=O)c1ccc(OCC(=O)N2CCN(CC(=O)Nc3ccc(C)cc3)CC2)cc1`, 1.24%.
`CC(=CCOc1ccc2ccc(=O)oc2c1)C1=CC(=O)C(C)(C)O1`: the max response was 4.71%.
Regarding `COc1cccc(C(c2nnnn2-c2ccc3c(c2)OCCO3)N2CCC3(CC2)C(=O)NCN3c2ccccc2)c1OC` (stereo not drawn), the max response is -0.4%.
